Sm TGR inh = inhibitors of Schistosoma mansoni thioredoxin glutathione reductase; purified TGR, DTNB reduction, TNB absorbance 405 nm; Potency, µM (series often up to 114 µM), usual class: inhibitors; hit rate 3% among 360,000; AID 485364; also: nearly all actives have a fitted effect of over 60% in size
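Kinetic colorimetric format: TGR-catalysed, NADPH-driven DTNB reduction monitored via TNB absorbance. Enzyme dispensed at 20 nM; compound exposure 15 min at room temperature before reaction start.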
Giardia FBPA inh = blocks Giardia fructose-bisphosphate aldolase activity; A8B2U2; purified Giardia FBPA; Potency, µM (doses to about 59.6 µM), usual class: inhibitors; hit rate 0.71% among 290,000; AID 2451; also: nearly all actives have a fitted effect of over 55% in size
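Giardia FBPA (40 nM reagent) was preincubated 10 min at RT with compound (up to 57.5 uM final), then substrate plus GAPDH/TPI/NAD/arsenate coupling system with diaphorase/resazurin was added; resorufin fluorescence (525/598 nm) was read after 20 min.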
NS1 function inh = inhibitors of influenza NS1 protein function. Potency, µM (highest dose often 46.1 µM). hit rate 0.4% among 270,000; calls by dose curve; also: actives are rising curves; nearly all actives have a fitted effect of over 50% in size
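Compounds were scored for reversing the slow growth caused by influenza A NS1 in S. cerevisiae, measured by optical density at 600 nm. Assay medium contained 2% galactose at pH 6.0; NS1-free yeast of the same strain were the positive control.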
Tb PYK inh = inhibitors of Trypanosoma brucei pyruvate kinase. Potency, µM (doses to about 76.8 µM), usual class: inhibitors. TbPYK enzyme, Kinase-Glo Plus ATP luminescence, 45 min. AID 624173. hit rate 0.12% among 410,000. Q57TT1; also: nearly all actives have a fitted effect of over 50% in size
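Luminescence from Kinase-Glo Plus, added after a 45-minute room-temperature reaction, served as the end-point read-out. The enzyme and substrate were preincubated with compound before ADP (130 uM final) initiated turnover. Concentration-effect curves came from normalized qHTS data.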
RE007 growth inh = less growth of the S. pombe RE007 Vpr strain; S. pombe RE007 Vpr strain, BacTiter-Glo ATP luminescence, 24 h; Potency, µM (highest dose often 92.2 µM), usual class: inhibitors; hit rate 0.21% among 360,000; active = well fitted falling curve with a large enough effect; inconclusive = small, poorly fitted or top-dose-only effect; inactive = no such curve, though single readings can be large or run the other way; also: nearly all actives have a fitted effect of over 50% in size
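Fission yeast strain RE007, carrying one chromosomally integrated HIV-1 vpr copy, was seeded at OD 0.01 in PMG+AL medium with 23 nL pinned compound. After 24 h at 30 °C and 99% humidity, viability was read by BacTiter-Glo luminescence.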
LmPK inhibitor = LmPK (Leishmania mexicana) enzyme inhibition. Q27686. purified LmPK, Kinase-Glo ATP luminescence, 1 h. Potency, µM (series often up to 57.5 µM), most hits filed as inhibitors. hit rate 0.37% among 290,000. AID 1721
Target sequence (Q27686 whole entry, looked up): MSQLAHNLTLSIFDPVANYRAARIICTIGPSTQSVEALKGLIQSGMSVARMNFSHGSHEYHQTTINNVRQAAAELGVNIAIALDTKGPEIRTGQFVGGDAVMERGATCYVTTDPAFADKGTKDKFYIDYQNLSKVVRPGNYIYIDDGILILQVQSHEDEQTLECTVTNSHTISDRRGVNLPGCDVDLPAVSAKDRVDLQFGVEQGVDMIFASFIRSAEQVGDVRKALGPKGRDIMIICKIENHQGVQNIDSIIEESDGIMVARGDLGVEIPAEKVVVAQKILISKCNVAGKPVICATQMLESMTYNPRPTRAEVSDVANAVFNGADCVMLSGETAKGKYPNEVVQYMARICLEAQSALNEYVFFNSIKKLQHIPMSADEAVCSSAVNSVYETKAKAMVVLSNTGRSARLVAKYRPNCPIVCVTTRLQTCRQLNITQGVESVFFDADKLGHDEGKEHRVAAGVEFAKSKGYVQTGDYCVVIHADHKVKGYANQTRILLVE
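ATP generated from ADP (0.1 mM) and PEP (0.5 mM) by 0.1 nM LmPK over 1 h at room temperature (pH 7.2 imidazole buffer) was detected by coupled luciferase luminescence. Values were normalized to uninhibited and no-enzyme wells.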
Hits are given with their value; 0 = inactive; ? = inconclusive; - = not tested or not shown; [ ] = dose if it differs, or a comment. Sampled rows, rich in hits. Any-hit rate of the full collection: about 3.5%. Unless noted, calls follow the shape of the dose curve; as a rule, active = well fitted curve in the direction sought with a large enough effect; inconclusive = small, poorly fitted or top-dose-only effect, or another doubt; inactive = no such curve, though single readings can be large; an effect the other way counts as inactive or inconclusive.

SMILES	Sm TGR inh	Giardia FBPA inh	NS1 function inh	Tb PYK inh	RE007 growth inh	LmPK inhibitor
O=C(CNc1ccc2c(c1)OCO2)N/N=C\c1cn(Cc2ccc(F)cc2)c2ccccc12	?	0	13µM	-	-	0
Cc1ccc(/C=N/NC(=O)c2ccoc2C)s1	0	0	0	0	0	14µM
CC(=O)n1cc([C@H]2C=C(C(=O)NCc3ccccc3)O[C@@H](OCCCCO)C2)c2ccccc21	?	?	0	0	0	0
O=C(CSc1nnc(-c2ccco2)n1Cc1ccccc1)c1ccccc1	45µM	0	0	0	0	0
COC(=O)c1ccc(C(c2c(N)n(Cc3ccccc3)c(=O)n(C)c2=O)N2CCOCC2)cc1 (stereo not drawn)	22µM	0	0	0	0	0
Cc1ccc(C)c(CN2C(=O)c3ccccc3S(=O)(=O)c3ccc(C(=O)N4CCCCC4)cc32)c1	0	-	-	0	-	-
CC(C)(C)OC(=O)NCCc1nnc(SCc2ccccc2Cl)o1	0	0	0	0	0	0
Clc1cccc(-n2ncc3c(NCCCn4ccnc4)ncnc32)c1	0	-	-	0	-	-
CC(=O)c1c(C)c(C)c2n1CCn1c(C)ccc1-2	13µM	?	0	0	0	0
Cc1ccccc1CN1CCN(C(=O)CC(C)C)CC1	50µM	0	0	0	0	0
Nc1c(C(=O)NCC2CCCO2)sc2nc3c(c(-c4ccco4)c12)CC/C3=C\c1ccco1 (stereo not drawn)	17.8µM	?	?	0	0	0
CC(C)COc1ccc(C(=O)NC(=S)Nc2ccc(CN3CCOCC3)cc2)cc1	0	0	0	0	0	0
O=C(N/N=C/c1sc2ccccc2c1O)c1ccccc1	0	?	0	0	45µM	0
Cc1ccc(-n2c(Cc3ccccc3)n[nH]c2=S)c(C)c1	0	0	0	10µM	0	0
CC(OC(=O)/C=C/c1ccco1)C(=O)NC1CCCCC1C (stereo not drawn)	45µM	-	-	0	0	-
O=C(OCc1cc(=O)n2nc(C3CC3)sc2n1)c1ccc(F)cc1	0	-	-	0	-	-
COc1cccc(OCC(=O)NCCS(=O)(=O)N2CCN(c3ccccc3F)CC2)c1	0	-	-	0	-	-
CCOC(=O)/C=C(\C)Sc1cc(O)c2ccccc2c1O	0.79µM	7.1µM	0	7.1µM	63µM	10µM
Oc1c(Br)cc(Br)cc1-c1nc2ccccc2s1	45µM	-	-	0	-	-
CS(=O)(=O)/C(C#N)=C/c1cccn1S(=O)(=O)c1ccccc1	0	0	0	0	0	0
Cc1ccc(N2CCN(C(=O)Nc3cn(CC(C)C)c(=O)c4ccccc34)CC2)c(C)c1	0	-	-	0	-	-
COc1ccc(/C(O)=C2/C(=O)C(=O)N(CCN3CCOCC3)C2c2ccccn2)cc1 (stereo not drawn)	22µM	?	0	0	0	0
CCCS(=O)(=O)N1CCCC(C(=O)NCCOC)C1 (stereo not drawn)	0	-	-	0	-	-
COC(=O)c1ccccc1NC(=O)c1cnc2c(-c3cccc(C)c3)c(C)nn2c1C	0	-	-	0	-	-
COc1ccc(C2=CC(c3ccc(F)cc3)n3nnnc3N2)cc1 (stereo not drawn)	0[11.4 µM]	0	0	0	0	0
SMILES	Sm TGR inh	Giardia FBPA inh	NS1 function inh	Tb PYK inh	RE007 growth inh	LmPK inhibitor
O=S(=O)(CCc1ccccc1)c1nc2ccccc2s1	-	0	-	-	-	-
O=C(CCOc1ccccc1)Nc1ccnn1C1CCN(Cc2ccc(O)cc2)CC1	39.8µM	-	0	0	0	0
CN1C(=O)CC(N2CCN(CCN=CC3=C(O)CC(C)(C)CC3=O)CC2)C1=O (stereo not drawn)	0	0	0	0	0	0
O=C(CCCCn1c(=O)[nH]c2ccsc2c1=O)N1CCN(c2cccc(Cl)c2)CC1	0	-	-	0	-	-
COc1ccc(-n2c(=O)c3c(c4cc(OC)ccc4n3C)n(Cc3cccc(OC)c3)c2=O)cc1	0	-	-	0	-	-
Cc1ccc(-c2nn(-c3ccccc3)cc2CO)o1	45µM	0	0	0	?	0
O=C(O)C1C2C=CC(O2)C1C(=O)Nc1ccc(S(=O)(=O)N2CCc3ccccc32)cc1 (stereo not drawn)	14µM	0	0	0	0	0
Cc1cccc(CN2CCN(C(=O)CCl)CC2)c1	35.5µM	0	0	0	0	0
Cc1ccc(N2C(=O)C3C(C2=O)C(C(=O)c2ccc(Cl)cc2)N2CCCC32)cc1 (stereo not drawn)	28.2µM	0	0	0	0	0
